12 compounds from PubChem BioAssay (Tox21) can be followed below.

The nature of assay [1]: qHTS assay to identify small molecule antagonists of the glucocorticoid receptor (GR) signaling pathway - cell viability counter screen (AID 720693). Further: nearly all actives have a fitted effect of over 55% in size. Further: potency means the concentration at half of the fitted maximal effect.
Assay [2] can be described thus: qHTS assay for identifying genotoxic compounds that show differential cytotoxicity against isogenic chicken DT40 cell lines with known DNA damage response pathways - wild type cell line (AID 743012). Further: nearly all actives have a fitted effect of over 60% in size. Further: potency means the concentration at half of the fitted maximal effect. In outline:
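Wild type DT40, 300 cells/well, ~0.5 h settle at 37 C/5% CO2; compounds in DMSO added by pintool; 40 h at 37 C/5% CO2; CellTiter-Glo, 30 min RT; luminescence.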
Background: Quantitative high-throughput screening tests each substance at several concentrations.

The nature of assay [3]: qHTS assay for identifying genotoxic compounds that show differential cytotoxicity against isogenic chicken DT40 cell lines with known DNA damage response pathways - Rev3 mutant cell line (AID 743014). Further: nearly all actives have a fitted effect of over 55% in size. Further: potency means the concentration at half of the fitted maximal effect.
Assay [4] can be described thus: qHTS assay for identifying genotoxic compounds that show differential cytotoxicity against isogenic chicken DT40 cell lines with known DNA damage response pathways - Rad54/Ku70 mutant cell line (AID 743015). Further: nearly all actives have a fitted effect of over 60% in size. Further: potency means the concentration at half of the fitted maximal effect.
Assay [5] can be described thus: qHTS assay to identify small molecule antagonists of the androgen receptor (AR) signaling pathway - cell viability counter screen (AID 743033; further: nearly all actives have a fitted effect of over 45% in size; further: potency means the concentration at half of the fitted maximal effect).
For assay [6], the target named is Androgen receptor (Homo sapiens) (UniProt P10275). As to the kind of experiment: qHTS assay to identify small molecule agonists of the androgen receptor (AR) signaling pathway using the MDA cell line (AID 743040; further: nearly all actives have a fitted effect of over 20% in size). The procedure, abridged: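 After a 5 h incubation at 37C and 0% CO2, MDA-kb2 reporter cells were dosed with compounds in DMSO and kept 16 h under the same conditions. Luciferase activity was then read as luminescence with ONE-Glo.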

Assay [7] can be described thus: qHTS assay to identify small molecule antagonists of the thyroid receptor (TR) signaling pathway - cell viability counter screen (AID 743064). Further: nearly all actives have a fitted effect of over 50% in size. Further: potency means the concentration at half of the fitted maximal effect. In outline:
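CellTiter-Fluor readout, 30 min at 37 °C/5% CO2, following 23.5 h incubation of GH3.TRE-Luc cells with test compound and 1 nM T3 (final).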

Assay [8] is described as follows: qHTS assay to identify small molecule antagonists of the thyroid receptor (TR) signaling pathway (AID 743065). Further: nearly all actives have a fitted effect of over 55% in size. Further: potency means the concentration at half of the fitted maximal effect. In outline:
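Antagonism measured as loss of luciferase signal in GH3 cells stably carrying a TRE-luciferase reporter, co-treated with compound and T3 (1 nM final) for 23.5 h at 37 C. Viability was read in the same well by CellTiter-Fluor.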

The subject of assay [9] is thyroid hormone receptor (rat, GH3 cells). As to the kind of experiment: qHTS assay to identify small molecule agonists of the thyroid receptor (TR) signaling pathway (AID 743066; calls by dose curve).
Assay [10] deals with Estrogen receptor (Homo sapiens) (UniProt P03372). As to the kind of experiment: qHTS assay to identify small molecule antagonists of the estrogen receptor alpha (ER-alpha) signaling pathway (AID 743069; active means well fitted curve in the direction sought with a large enough effect in the signal ratio in the repeat runs, not every such curve was filed as active; inconclusive means weak or mixed curves, or effect the other way; inactive means no such curve, though single readings can be large or run the other way; the % refers to the signal ratio; further: potency means the concentration at half of the fitted maximal effect). In outline: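 Compound effects are measured against 17beta-estradiol stimulation in HEK293 cells with a UAS-controlled beta-lactamase reporter for ER-alpha. Exposure lasts 18 hr at 37C; LiveBLAzer B/G FRET substrate follows for 2 hr at room temperature.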

Assay [11] is described as follows: qHTS assay to identify small molecule antagonists of the estrogen receptor alpha (ER-alpha) signaling pathway - cell viability counter screen (AID 743074; calls by dose curve;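 further: HEK293 cells carrying ER-alpha-UAS-bla reporter stimulated with 17beta-estradiol; nearly all actives have a fitted effect of over 45% in size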; further: potency means the concentration at half of the fitted maximal effect).
The target in assay [12] is Estrogen receptor (Homo sapiens) (UniProt P03372). The experiment in a line: qHTS assay to identify small molecule agonists of the estrogen receptor alpha (ER-alpha) signaling pathway using the BG1 cell line (AID 743079). Further: nearly all actives have a fitted effect of over 20% in size. Further: potency means the concentration at half of the fitted maximal effect.
Assay [13] is described as follows: qHTS assay to identify small molecule antagonists of the estrogen receptor alpha (ER-alpha) signaling pathway using the BG1 cell line - cell viability counter screen (AID 743081).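 Further: compound given together with 17beta-estradiol as the ER stimulus; nearly all actives have a fitted effect of over 45% in size.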 Further: potency means the concentration at half of the fitted maximal effect.
Another assay addresses Aromatase (Homo sapiens) (UniProt P11511). As to the kind of experiment: qHTS assay to identify aromatase inhibitors (AID 743083). Further: nearly all actives have a fitted effect of over 55% in size. Further: potency means the concentration at half of the fitted maximal effect.
The target of assay [14] is Androgen receptor (Homo sapiens) (UniProt P10275). As to the kind of experiment: qHTS assay to identify small molecule antagonists of the androgen receptor (AR) signaling pathway (AID 743035; active means well fitted inhibition curve with a large enough effect in the signal ratio in the repeat runs, not every such curve was filed as active; inconclusive means weak or mixed curves, or effect the other way; inactive means no such curve, though single readings can be large or run the other way; the % refers to the signal ratio; further: potency means the concentration at half of the fitted maximal effect). The procedure, abridged: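 Fluorescence from a beta-lactamase FRET substrate (LiveBLAzer B/G, 2 h, room temperature) measured inhibition of R1881-stimulated signaling in GeneBLAzer AR-UAS-bla HEK293 cells exposed to compound for 16 h at 37C.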

The nature of assay [15]: qHTS assay to identify small molecule antagonists of the androgen receptor (AR) signaling pathway using the MDA cell line - cell viability counter screen (AID 743041; further: nearly all actives have a fitted effect of over 45% in size; further: potency means the concentration at half of the fitted maximal effect). The procedure, abridged:
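R1881-driven MDA-kb2 AR-luc cells, 3,000/well, were dosed with library compounds for 16 h; cell health came from CellTiter-Fluor fluorescence in the reporter wells.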

The target of assay [16] is Androgen receptor (Homo sapiens) (UniProt P10275). As to the kind of experiment: qHTS assay to identify small molecule antagonists of the androgen receptor (AR) signaling pathway using the MDA cell line (AID 743042; further: nearly all actives have a fitted effect of over 55% in size; further: potency means the concentration at half of the fitted maximal effect). The procedure, abridged:
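Antagonist mode: compounds plus R1881 agonist added to MDA-kb2 AR-luc cells, incubated 16 h at 37C. Luciferase reporter luminescence quantified, with multiplexed CellTiter-Fluor readout for cell viability.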

Assay [17] concerns the target Estrogen receptor (Homo sapiens) (UniProt P03372). The experiment in a line: qHTS assay to identify small molecule agonists of the estrogen receptor alpha (ER-alpha) signaling pathway (AID 743075; calls by dose curve; further: potency means the concentration at half of the fitted maximal effect).
Assay [18] in a line: qHTS assay to identify small molecule antagonists of the estrogen receptor alpha (ER-alpha) signaling pathway using the BG1 cell line (AID 743080; calls by dose curve;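 further: BG1 cells stimulated with 17beta-estradiol alongside compound; nearly all actives have a fitted effect of over 25% in size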; further: potency means the concentration at half of the fitted maximal effect). The procedure, abridged:
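Readout is ONE-Glo luminescence, taken 30 min at room temperature after reagent addition, preceded by a CellTiter-Fluor viability read; BG1-Luc-4E2 cells had received compound and 17beta-estradiol for 21.5 h at 37 C.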

The target in assay [19] is Androgen receptor (Homo sapiens) (UniProt P10275). The experiment in a line: qHTS assay to identify small molecule agonists of the androgen receptor (AR) signaling pathway (AID 743036; active means well fitted activation curve with a large enough effect in the signal ratio in the repeat runs, with a control signal flat, not every such curve was filed as active; inconclusive means weak or mixed curves, or effect the other way; inactive means no such curve, though single readings can be large or run the other way; the % refers to the signal ratio). In outline:
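Following a 4 h settling period, AR-UAS-bla HEK293 cells were dosed with compounds for 16 h at 37C. A 2 h room-temperature incubation with LiveBLAzer B/G FRET substrate preceded the fluorescence measurement.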

SMILES strings stand for the structures. “And” between values parts separate entries of the source, which are not always exact repeats. Identical values can stand only once. The source made the active and inactive calls. Unless noted, the call rests on the fitted dose curve; in most records, active means well fitted curve in the direction sought with a large enough effect in the repeat runs; inconclusive means weak or mixed curves; inactive means no such curve, though single readings can be large; an effect the other way counts as inactive or inconclusive.

Estrogen receptor (Homo sapiens), sequence (P03372 whole entry, looked up): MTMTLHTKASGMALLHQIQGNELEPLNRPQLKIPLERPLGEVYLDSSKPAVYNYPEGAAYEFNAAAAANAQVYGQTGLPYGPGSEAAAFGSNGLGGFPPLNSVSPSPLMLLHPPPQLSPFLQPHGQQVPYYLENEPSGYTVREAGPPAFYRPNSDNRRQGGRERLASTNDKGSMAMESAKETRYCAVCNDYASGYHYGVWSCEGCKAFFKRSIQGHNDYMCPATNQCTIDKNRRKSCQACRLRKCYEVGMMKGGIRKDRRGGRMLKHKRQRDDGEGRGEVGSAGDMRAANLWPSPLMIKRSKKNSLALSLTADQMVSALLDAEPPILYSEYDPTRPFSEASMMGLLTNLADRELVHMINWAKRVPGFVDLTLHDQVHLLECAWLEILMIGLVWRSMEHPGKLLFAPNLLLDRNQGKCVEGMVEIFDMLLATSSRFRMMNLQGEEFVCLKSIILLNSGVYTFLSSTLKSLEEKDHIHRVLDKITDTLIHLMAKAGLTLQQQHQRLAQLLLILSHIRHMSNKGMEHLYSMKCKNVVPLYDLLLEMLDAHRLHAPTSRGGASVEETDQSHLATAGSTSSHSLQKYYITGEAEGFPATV
Aromatase (Homo sapiens), sequence (P11511 whole entry, looked up): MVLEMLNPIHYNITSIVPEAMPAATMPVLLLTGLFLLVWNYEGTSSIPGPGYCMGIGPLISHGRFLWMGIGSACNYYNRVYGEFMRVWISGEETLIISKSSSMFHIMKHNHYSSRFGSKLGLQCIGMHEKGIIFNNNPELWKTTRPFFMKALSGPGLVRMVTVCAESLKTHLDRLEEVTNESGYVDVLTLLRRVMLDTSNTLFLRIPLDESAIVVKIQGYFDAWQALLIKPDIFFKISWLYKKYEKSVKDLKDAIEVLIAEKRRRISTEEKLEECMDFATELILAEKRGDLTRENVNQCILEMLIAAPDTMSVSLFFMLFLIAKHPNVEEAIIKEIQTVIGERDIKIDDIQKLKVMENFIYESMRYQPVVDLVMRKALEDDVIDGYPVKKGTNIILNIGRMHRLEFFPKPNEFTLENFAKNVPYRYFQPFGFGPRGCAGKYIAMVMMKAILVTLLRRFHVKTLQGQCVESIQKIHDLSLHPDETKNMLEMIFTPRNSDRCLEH
Androgen receptor (Homo sapiens), sequence (P10275 whole entry, looked up): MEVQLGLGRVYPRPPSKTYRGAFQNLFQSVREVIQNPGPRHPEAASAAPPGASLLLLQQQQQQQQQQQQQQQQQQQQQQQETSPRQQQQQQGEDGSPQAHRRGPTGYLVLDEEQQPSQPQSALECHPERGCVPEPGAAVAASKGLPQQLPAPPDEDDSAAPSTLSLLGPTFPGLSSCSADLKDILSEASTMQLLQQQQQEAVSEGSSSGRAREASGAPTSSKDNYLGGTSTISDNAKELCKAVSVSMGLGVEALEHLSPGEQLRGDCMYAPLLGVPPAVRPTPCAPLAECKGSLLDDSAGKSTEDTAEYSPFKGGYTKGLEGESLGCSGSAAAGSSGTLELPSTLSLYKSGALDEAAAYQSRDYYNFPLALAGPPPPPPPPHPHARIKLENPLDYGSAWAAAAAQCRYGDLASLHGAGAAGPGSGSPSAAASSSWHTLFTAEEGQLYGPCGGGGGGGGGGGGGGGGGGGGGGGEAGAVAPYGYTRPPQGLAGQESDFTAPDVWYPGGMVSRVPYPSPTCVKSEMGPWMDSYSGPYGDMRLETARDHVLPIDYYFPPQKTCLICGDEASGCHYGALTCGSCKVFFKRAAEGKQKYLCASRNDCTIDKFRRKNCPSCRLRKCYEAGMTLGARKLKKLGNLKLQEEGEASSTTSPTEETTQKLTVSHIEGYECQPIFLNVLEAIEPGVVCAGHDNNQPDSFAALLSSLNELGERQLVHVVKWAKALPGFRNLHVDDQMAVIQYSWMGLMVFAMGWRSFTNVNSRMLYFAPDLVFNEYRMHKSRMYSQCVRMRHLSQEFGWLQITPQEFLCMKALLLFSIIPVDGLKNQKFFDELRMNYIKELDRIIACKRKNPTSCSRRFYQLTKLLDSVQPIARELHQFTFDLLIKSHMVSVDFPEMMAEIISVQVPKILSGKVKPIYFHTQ

Regarding `CC1(C)CN=C(NN=C(/C=C/c2ccc(C(F)(F)F)cc2)/C=C/c2ccc(C(F)(F)F)cc2)NC1`, the Potency in assay [1] is 24.5 µM (active); in assay [2] it was 4.33 µM (active); in assay [3], 3.86 µM (active); in assay [4], 4.33 µM (active); in assay [5] it was 21.9 µM (active); in assay [7] it was 12.2 µM (active). For the same compound, the Potency in [8] is 12.2 µM (active); in assay [10], 49 µM [cytotoxic] (active); in assay [11] it was 43.6 µM (active); in [12], 3.06 µM (active); in [13], 61.1 µM (active); with Aromatase (Homo sapiens), 8.63 µM (active). In addition, the Potency result in assay [6] was “inactive”. Moreover, the compound was classed as inactive in assay [9].

As to `C[C@H]1O[C@@H](O[C@H]2[C@@H](O)C[C@H](O[C@H]3[C@@H](O)C[C@H](O[C@H]4CC[C@@]5(C)[C@H](CC[C@@H]6[C@@H]5CC[C@]5(C)[C@@H](C7=CC(=O)OC7)CC[C@]65O)C4)O[C@@H]3C)O[C@@H]2C)C[C@H](O)[C@@H]1O`, the Potency in assay [1] is 477 nM (active) and 98.3 nM (active); in [2], 422 nM (active) and 388 nM (active); in assay [3] it was 473 nM (active) and 218 nM (active); in assay [4], 473 nM (active) and 308 nM (active); in assay [5], 95.2 nM (active) and 22 nM (active); in assay [14], 425 nM (active) and 124 nM (active). For the same compound, the Potency in [11] was 33.8 nM (active) and 19.6 nM (active); in [18], 0.548 µM (active). Besides, the Potency result in assay [15], in assay [16], in assay [7], in [8], in [17] and in assay [13] was “inactive” throughout. Further, the Potency result with Aromatase (Homo sapiens) was “inactive”. Also, the compound was called inactive in assay [9].

`COc1cccc(C(=O)CCN[C@@H](C)[C@H](O)c2ccccc2)c1`: the Potency entry in assay [1], in [5], in [14], in assay [19], in assay [6] and in assay [11] was “inactive” throughout. The Potency entry in the assay with Aromatase (Homo sapiens) was “inactive”. Moreover, the Potency in assay [2] is 6.68 µM (active); in assay [3], 16.8 µM (active); in assay [4] it was 13.3 µM (active); in [7] it was 13.3 µM (active); in [8], 10.6 µM (active).

As for `c1ccc2cc3c(cc2c1)-c1cccc2cccc-3c12`, the Potency result in assay [1], in [2], in [3], in [4], in [5] and in [6] was “inactive” throughout. Besides, the Potency entry (in [15]; in assay [8]; in assay [11]; in assay [12]; with Aromatase (Homo sapiens)) was “inactive” each time. For the same compound, the compound was classed as inactive in [9]. In addition, in assay [18], the Potency is 0.269 µM (active).

Regarding `CC[C@H]1C[C@@H]2C[C@H]3c4[nH]c5ccc(OC)cc5c4CCN(C2)[C@@H]13`, the Potency result in assay [1], in [5], in assay [19], in [6], in [15] and in [16] was “inactive” in each case. For the same compound, the Potency result (in assay [11]; in assay [17]; in assay [12]; in [18]; in assay [13]; with Aromatase (Homo sapiens)) was “inactive” in each case. In addition, the Potency in assay [2] is 23.9 µM (active); in assay [3], 47.7 µM (active); in [4], 53.5 µM (active); in assay [7], 60.1 µM (active); in assay [8], 30.1 µM (active). Further, the compound was called inactive in [9].

`O=C(O)c1cc[c]([Hg][Cl])cc1`: the Potency result in [1], in assay [2], in [15], in assay [10], in assay [11] and in assay [13] was “inactive” throughout. Moreover, the Potency in assay [3] is 1.93 µM (active); in [4], 1.54 µM (active); in [5], 54.9 µM (active); in [7], 17.2 µM (active); in assay [8], 6.86 µM (active); in [17], 49 µM [activator] (active). Also, the Potency with Aromatase (Homo sapiens) is 61.1 µM (active). In addition, the result in assay [9] was inactive.

In the case of `O=[N+]([O-])c1ccc2ccc3cccc4ccc1c2c34`, the Potency entry in assay [1], in assay [2], in assay [3], in assay [4], in assay [5] and in assay [6] was “inactive” each time. Also, the Potency result (in assay [15]; in [16]; in assay [7]; in [11]; in assay [12]; with Aromatase (Homo sapiens)) was “inactive” throughout. Moreover, the result in assay [9] was inactive. Further, the Potency in [17] was 2.75 µM [fluorescent] (active).

`ClCc1ccc(Cl)cc1Cl`: the Potency result in [1], in assay [2], in assay [3], in assay [4], in [5] and in [15] was “inactive” each time. Moreover, the Potency result in assay [7], in assay [8], in assay [10], in assay [11], in assay [17] and in assay [12] was “inactive” throughout. Besides, the Potency entry (in assay [18]; in [13]; with Aromatase (Homo sapiens)) was “inactive” throughout. Moreover, the compound was called inactive in assay [9].

Consider `CC(C)(C)OO`, for which the Potency entry in [1], in assay [2], in assay [3], in [4], in assay [5] and in assay [14] was “inactive” in each case. Besides, the Potency entry in [19], in assay [6], in assay [15], in assay [16], in assay [7] and in assay [8] was “inactive” throughout. For the same compound, the Potency result (in assay [11]; in [13]; in the assay with Aromatase (Homo sapiens)) was “inactive” throughout. In addition, the compound was called inactive in assay [9].

In the case of `O=C1c2ccccc2C(=O)C1C(=O)C(c1ccccc1)c1ccc(Cl)cc1` (stereo not given), the Potency in assay [1] was 19.5 µM (active); in [2], 27.3 µM (active); in [3], 27.3 µM (active); in assay [4], 21.7 µM (active); in assay [5], 13.8 µM (active); in assay [16] it was 15.4 µM (active). The Potency was 27.3 µM (active) in [7]; 15.4 µM (active) in assay [8]; 5.49 µM [inconclusive] (active) in assay [10]; 43.6 µM (active) in [11]; 54.5 µM (active) with Aromatase (Homo sapiens). For the same compound, the Potency result in assay [19], in assay [6], in assay [17] and in [12] was “inactive” each time. The result in [9] was inactive.

On to `CC(c1ccc(O)cc1)c1ccc(O)cc1`, for which the Potency entry in [1], in [2], in [3], in assay [4], in assay [5] and in assay [15] was “inactive” each time. Moreover, the Potency entry (in assay [7]; in assay [8]; in [11]; in [18]; in assay [13]; in the assay with Aromatase (Homo sapiens)) was “inactive” in each case. The compound was called inactive in assay [9].

Turning to `N#CSCSC#N`, the Potency in assay [1] was 22.4 µM (active) and 21.7 µM (active); in assay [2], 5.57 µM (active) and 1.21 µM (active); in assay [3], 1.98 µM (active) and 1.91 µM (active); in assay [4], 3.51 µM (active) and 1.52 µM (active); in [5], 22.4 µM (active) and 24.3 µM (active); in assay [15], 62.5 µM (active) and 60.5 µM (active). For the same compound, the Potency is 55.7 µM (active) and 60.5 µM (active) in assay [16]; 2.79 µM (active) and 4.28 µM (active) in assay [7]; 1.98 µM (active) and 2.15 µM (active) in assay [8]; 14 µM (active) and 17.1 µM (active) with Aromatase (Homo sapiens). Also, the Potency entry in [6], in [11] and in assay [13] was “inactive” throughout.
